According to PubChem BioAssay AID624273 (Broad Institute, 2012):
In all, about 1,000 compounds went through this assay and about 230 (23%) were called active. Another 1% or so got no clear call; they are omitted. The list shows a part of the results. Potency and affinity values are given separately. A number with no mark means an inactive call. How the calls were made is not given here.

Each compound was assayed against Long-chain-fatty-acid--AMP ligase FadD28 (Mycobacterium tuberculosis (strain ATCC 25618 / H37Rv)) (UniProt P9WQ59) (assay: inhibitors of FadD28 bisubstrate probe binding, dose response, biochemical, fluorescence polarization, cherry-pick (AID 624273)). Details: series mostly up to 50 µM; activity change, negative = inhibition: at the top concentration.
Sequence of Long-chain-fatty-acid--AMP ligase FadD28 (Mycobacterium tuberculosis (strain ATCC 25618 / H37Rv)) (P9WQ59 whole entry, looked up): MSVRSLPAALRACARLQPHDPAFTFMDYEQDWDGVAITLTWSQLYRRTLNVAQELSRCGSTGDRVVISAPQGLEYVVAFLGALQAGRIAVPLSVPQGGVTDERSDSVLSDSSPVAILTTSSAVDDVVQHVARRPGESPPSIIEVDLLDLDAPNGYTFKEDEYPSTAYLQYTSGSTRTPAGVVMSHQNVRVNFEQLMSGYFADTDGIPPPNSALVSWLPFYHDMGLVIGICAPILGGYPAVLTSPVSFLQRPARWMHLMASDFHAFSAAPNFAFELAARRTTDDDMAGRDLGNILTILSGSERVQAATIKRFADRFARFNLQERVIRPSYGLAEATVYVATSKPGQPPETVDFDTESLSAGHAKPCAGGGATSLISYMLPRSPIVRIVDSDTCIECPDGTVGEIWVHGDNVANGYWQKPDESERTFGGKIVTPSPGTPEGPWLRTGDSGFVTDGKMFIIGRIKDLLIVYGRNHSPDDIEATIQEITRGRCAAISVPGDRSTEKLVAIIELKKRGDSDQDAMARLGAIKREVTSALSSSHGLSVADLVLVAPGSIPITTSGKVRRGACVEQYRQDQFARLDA

Structure (SMILES)	activity change, negative = inhibition [%]
Cc1nn(C(=O)c2ccco2)c(C)c1Br	-1.79
Cc1cc(NC(=O)Nc2cccc3ccccc23)no1	-3.52
COc1ccc2nc(-c3ccc(F)cc3)sc2c1	0.629
O=C(NC(=S)NCc1nc2ccccc2[nH]1)c1ccccc1F	-0.845
Cc1ccc(C(=O)NN2C(=O)/C(=C/c3cccn3C)SC2=S)cc1	-1.32
C=CCSc1nc(=O)n2cccc(C)c2n1	-3.79
c1ccc(-c2cnn3c(-c4ccccc4)c(-c4ccccc4)nc3n2)cc1	-0.288
O=C(COc1ccccc1-c1ccccc1)NCc1cccc(Cl)c1	-0.734
COc1ccc(CNCCc2ccc3c(c2)OCO3)cc1Br	-4.77
CC(C)c1ccc(NC(=O)CCCC(=O)NCCc2ccccc2)cc1	-4.77
CC(C)(C)c1ccc(NC(=O)C(=O)C2C(=O)Nc3ccccc32)cc1 (centres undefined)	-1.66
COC(=O)c1c(N(S(C)(=O)=O)S(C)(=O)=O)sc2c1CCN(c1ncc(C(F)(F)F)cc1Cl)C2	2.06
CCOC(=O)C1=C(C)OC(N)=C(C#N)C1c1cc(F)ccc1F (centres undefined)	-0.975
Cc1cc(C)n2nc3nc(N4CCCC4)nc(-c4ccccc4)c3c2n1	-2.65
CC(=O)NN1C(=O)/C(=C\c2ccc(Br)o2)SC1=S	-22
O=C(CSc1nc2ccsc2c(=O)n1Cc1ccc(C(=O)O)cc1)NCc1ccco1	-3.94
Cc1nn(CCc2nn[nH]n2)c2nc(-c3ccc(C4CCCCC4)cc3)cc(C(F)(F)F)c12	-13.7
O=C(CSc1nc2ccccc2[nH]1)NC1CCCc2ccccc21 (centres undefined)	2.68
CCOC(=O)c1[nH]nc2c1C(=O)N(CC)C2=O	5.22
Cc1cc(-n2c(C)cc(C(=O)COc3ccc(F)c(F)c3)c2C)no1	-2.54
COc1ccc(OCC(=O)NNC(=O)C(=O)N2CCCC2)cc1	-2.89
COc1ccc(S(=O)(=O)N(C)C[C@H]2Oc3ccc(NC(=O)Nc4ccc5c(c4)OCO5)cc3C(=O)N([C@H](C)CO)C[C@@H]2C)cc1	-13.2
O=C(CSc1nnc(CNC(=O)C23CC4CC(CC(C4)C2)C3)n1-c1ccccc1)Nc1ccc(F)cc1	-3.94
CCCCCCCCCCCCC(=O)CCCCC(=O)O	-11.5
COc1ccc(OC)c(NC(=O)c2nnn(CCc3ccccc3)c2N)c1	-5.48
O=C(COc1ccccc1)Nc1ccc(CN2CCCCC2)cc1	-0.991

Structure (SMILES)	activity change, negative = inhibition [%]
COc1ccc(N2CC(C(=O)Nc3cccnc3)CC2=O)cc1 (centres undefined)	-4.29
COc1ccc(CN2CCC(C(=O)Nc3ccc(Oc4cccnc4)cc3)CC2)c(C)c1C	-2.98
O=C(Nc1ccc(Cc2ccncc2)cc1)C1CCC(N2C(=O)C3C4C=CC(C4)C3C2=O)CC1 (centres undefined)	-6.15
COc1ccc(N(CC(=O)NC2CCCCC2)C(=O)CCC(=O)Nc2nc(C)cs2)cc1	-4.81
CCOC(=O)CSc1nc(C)c2ccccc2n1	-4.24
CCOC(=O)c1ccc(NS(=O)(=O)c2ccc3c(c2)NC(=O)CCS3)cc1	-11.2
CCOC(=O)c1ccc(Nc2cc(C)nc(-c3ccccc3O)n2)cc1	4.75
COc1cc2[nH]c(Cl)c([N+](=O)[O-])c2cc1OC	-4.27
CCC1CCC(C(=O)NNC(=O)c2cc(-c3ccco3)[nH]n2)CC1 (centres undefined)	6.66
CCOC(=O)C1CCCN(C(=O)c2cc(Nc3ccc(OC)c(OC)c3)nc3ccccc23)C1 (centres undefined)	-19.4
CCOC(=O)C1CCCN(C(=O)C2c3ccccc3Oc3ccccc32)C1 (centres undefined)	-3.5
CCCCc1c(O)nc(SCC(=O)N2CCOCC2)n(-c2ccc(OC)cc2)c1=O	-7.17
CCOc1ccc(-c2nnc(SCC(=O)N3CCCC3)o2)cc1	0.57
Cn1c(=O)c2c(ncn2Cc2ccc(Cl)cc2)n(C)c1=O	-4.35
COc1ccc2c(C)cc(SCC(=O)N(C)C3CCS(=O)(=O)C3)nc2c1 (centres undefined)	10.8
Cc1ccccc1Nc1ccc([N+](=O)[O-])cn1	0.292
O=C(COC(=O)c1ccccc1NC(=O)c1ccco1)Nc1ncc(Cl)cc1Cl	-1.69
Cn1ccc(C(=O)NC(=S)Nc2ccc([N+](=O)[O-])cc2O)n1	-9.47
COc1ccc(C(=O)NNC(=O)C(=O)N2CCCCC2)cc1OC	-1.68
Cc1ccccc1CS(=O)(=O)Cc1ccc(C(=O)NCc2ccco2)o1	-2.3
O=C(NCc1n[nH]c(=S)n1-c1ccccc1)c1ccco1	-3.99
O=C(Cn1c(=O)oc2ccccc21)Nc1cccc(Cl)c1	0.08
COc1cccc(C(=O)NCc2ccccc2OC)c1	-1.19
COc1ccccc1NC(=O)Nc1cccc(C)n1	-5.5
COC(=O)c1cc2oc(C)cc2n1CC(=O)N(C)c1ccccc1	-5.85
COc1ccc(C(=O)COC(=O)CNS(=O)(=O)c2ccc(C)cc2)cc1	-11.6

Structure (SMILES)	activity change, negative = inhibition [%]
CC(=O)c1cccc(NC(=O)COC(=O)c2ccccc2C)c1	-1.82
COc1cccc(NCc2cc(=O)oc3cc(-c4ccccc4)c(O)cc23)c1	-4.19
CCOC(=O)Cn1cc(C(=O)c2ccco2)c2ccccc21	5.76
COc1ccc(-c2cc(C)no2)cc1S(=O)(=O)N(C)c1cccc(C)c1	-6.11
COc1ccccc1C(=O)COC(=O)c1nc2nc(C)cc(C)n2n1	-5.13
CCCSC1=N/C(=C\C=C\c2ccco2)C(=O)S1	-0.768
COc1cccc(NC(=O)Cn2nnc(C(=O)Nc3ccccc3)c2N)c1	-12.1
CC(C)(C)NC(=O)Cn1nnc(-c2ccccc2Cl)n1	-0.253
COc1ccc(OC)c(NC(=O)NNC(=O)c2cc3occc3[nH]2)c1	-1.69
COc1ccc(CC(=O)OCC(=O)NC(=O)NC23CC4CC(CC(C4)C2)C3)cc1	-18.2
Cc1ccc(NC(=O)CN(C)C(=O)c2cc(-c3ccco3)nc3ccccc23)cc1	-8.04
CCc1nc(C)cn1S(=O)(=O)c1cc(C)c(OC)c(C)c1C	-6.02
COc1cc(/C=N/NC(=O)Cn2nc([N+](=O)[O-])cc2C)cc(Br)c1OCc1ccccc1	-0.747
Cc1cccc(OCC(=O)N2CCN(C(=O)Cc3ccccc3)CC2)c1	-6.77
COc1cccc(OCCn2cc(/C=N/NC(=O)c3ccncc3)c3ccccc32)c1	-1
COc1ccc2c(c1OC)C(=O)N1C2SC(C)(C)[C@H]1C(=O)NCCCOC(C)C (some centres undefined)	-1.76
Cc1cccc(-n2c(O)c(C=NCCCN3CCOCC3)c3ccccc3c2=O)c1	-1.13
Nc1ccccc1C#Cc1ccc([N+](=O)[O-])cc1	-6.75
Cc1cccnc1C(NC(=O)C1CCN(CCCc2ccccc2)CC1)c1ccc(Cl)cc1 (centres undefined)	-2.31
CON(C)C(=O)c1ccccc1N(C)C(=O)OC(C)(C)C	-0.108
CC1CCN(S(=O)(=O)c2ccc(NC(=O)Cn3nnc(-c4ccccc4F)n3)cc2)CC1	-2.23
O=C(CSc1nnc(Cc2ccccc2)o1)c1ccc2c(c1)OCO2	-8.26
O=C(CSc1ccc(-c2nc3ccccc3[nH]2)cn1)Nc1ccc(S(=O)(=O)NC2CC2)cc1	-1.38
Cc1ccc(C)c(OCCC(=O)OCC(=O)Nc2cccc(S(=O)(=O)N3CCCC3)c2)c1	8.54
Cc1ccc(NC(=O)COC(=O)c2cccc(S(=O)(=O)N3CCCCCC3)c2)cc1	-3.13
CC(Sc1nnc(CNc2cccc3ccccc23)n1-c1ccccc1)C(=O)N/N=C/c1ccco1 (centres undefined)	-0.168

Structure (SMILES)	activity change, negative = inhibition [%]
Cc1cc(C)c2sc(N(CCCN(C)C)C(=O)c3ccc(S(=O)(=O)N4CCCc5ccccc54)cc3)nc2c1	-2.43
CC1(C)Oc2ccc3ccc(=O)oc3c2/C(=C/O)C1=O	-0.411
COc1ccc(C2NC3=C(CCC3)C3(C#N)C4(N=C(N)C23C#N)OCCO4)cc1 (centres undefined)	-11
O=C(Cc1ccc(Cl)cc1)Nc1ccc(N2CCN(C(=O)c3ccco3)CC2)c(Cl)c1	-3.35
Cc1nn(-c2ccccc2)c(Cl)c1/C=N/NC(=O)c1cccnc1	6.19
CCOC(=O)c1c(C)nc2sc3c(=O)n(-c4ccc(C(C)=O)cc4)cnc3c2c1-c1ccc(OC)cc1	2.06
C=CCOc1ccc(C2OC34CCCCC3C(C#N)(C#N)C2(C#N)C(=N)O4)cc1 (centres undefined)	-3.77
N/C(CSc1ccc(Cl)cc1)=N\NC(=O)c1ccncc1	-6.22
Cc1c(NC(=O)c2ccc3ncccc3c2)c(=O)n(-c2ccccc2)n1C	-5.27
COC(=O)c1cc(C)nc2c1C(=O)C(=O)C=C2N1CCOCC1	-21
Cc1ccc(OCCC(=O)OCC(=O)c2c(N)n(CC(C)C)c(=O)n(C)c2=O)cc1	-11
CCC(=O)c1cccc(-c2ccccc2)c1CC	-0.468
COc1cc(OC)c(C2=NOC(C(=O)Nc3c(C)n(C)n(-c4ccccc4)c3=O)C2)cc1Cl (centres undefined)	-5.34
COc1ccc(CN(C)C(=O)c2ccc(OCC(=O)Nc3cccc(C(F)(F)F)c3)c(OC)c2)c(OC)c1	-1.66
CCCCOc1ccc(Nc2cc(Cl)ccc2C(=O)O)cn1	0.048
N#CCC(=O)Nc1ccc(C(=O)OCC(=O)Nc2cccc(C(F)(F)F)c2)cc1	-17.3
Cc1ccc(NC(=O)CN2C(=O)S/C(=C/c3ccc(-c4cc(C(=O)O)ccc4C)o3)C2=O)cc1C	-1.88
O=C(NCc1ccccc1)C1=C[C@@H](c2ccc(C(F)(F)F)cc2)C[C@@H](OCCCCO)O1	2.16
NC(Cc1ccc(C(F)(F)F)cc1)c1csc(NC(=O)Nc2ccccc2Cl)n1 (centres undefined)	10.4
Cc1onc(C(=O)N2CCC(C(N)=O)CC2)c1-c1ccccc1Cl	-5.26
COc1cc(NC(=O)C2CCN(S(=O)(=O)c3ccc(Cl)cc3)CC2)ccc1-n1cnnn1	-7.58
CSc1cccc(CN2CCC(CCC(=O)NC3CC3)CC2)c1	-4.63
S=c1nc(-c2ccco2)[nH][nH]1	-2.11
COc1ccc(OC)c(-n2c(-c3cc(-c4ccco4)[nH]n3)n[nH]c2=S)c1	-8.69
Cc1nnc(NC(=O)C2CC(=O)N(c3ccc4c(c3)OCCO4)C2)s1 (centres undefined)	-0.245
COc1ccc(C2(CNC(=O)C(c3ccccc3)c3ccccc3)CCOCC2)cc1OC	-0.359
